The sequences below were run on THRa:RXRa (NR concentration 90 nM, RXRa partner concentration 90 nM) (assay: PBM binding z-score (relative to random genomic background probes); higher = stronger binding; sequences stand for … in GC…GCGATTGACAGCGTAGAATGAAGG).
In short: (§1)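 Random background probes are the reference for binding z-scores. These scores derive from regression-normalized fluorescence on custom Agilent 4×180K protein-binding microarrays incubated 1 h with ligand-free nuclear receptor dimers. Binding was detected with antibodies against each partner (one per run).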

Sequence | PBM binding z-score
AGAATTAGGTTATTAAGATCAGGGAATTGCGGTC | 0.913
AGAACGAGGGCAAAGAGTTGATAGCACGGGTGGC | 0.917
TTACGAAGGTGAAGGTCGTTGATCCCTCTGTAGA | 1.52
CAGCCTAGGTCACGGCCAGTATAGGAGGAACGTT | 3.65
AGTCTAAGTTCATCTAGGTAACGTAAGATATGCT | 2.9
GCTGCTAGGTCAAATGATGGTCAGCTAAAGCTCG | 2.78
CAAACTAGGTCTAGAGGTCAAAGTCCGCTTCCCG | 3.8
CCGACTGGGGCATAAGGTTAACATAAGCCAGCCC | 2.08
AGAACGTGGGCACGCTGAGTTGATAGCAGAGTAG | -0.485
CAAACTAGGTCACGAAAGGTCAAACTCGAATGAC | 5.26
GCGACTGGGGCATCCGCAGGTTACCATAACTTAA | 1.21
ATCTCTATGTAAAGTTCAGTGAAAGATCGATAGA | 0.757
TGAATGAGGTTATAAGATTAGGGAACGTTGCAAA | 1.68
GCGACTGGGGCATCAGCAGGTTACCACAACTTAA | 0.805
GCTATTAGTTGAAAGGGCAACTGAATGATTCTCG | 0.832
ATCTCTAGGTAAAGATAGTTCAGTGATTGCAAAT | 0.879
GGAAGGAGGGCATTCGAGTTGATAGCATGGCGAT | 2.83
CCTATCAGGCCAATCTGGGTCACTCAAGGCTTGA | 4.02
ACTAGCAGGCCAAGGGTCATTCAAGATTAGTCCG | 3.12
CCGAGTAGGTTATGGGGCATTCAAGCAACGGTGA | 0.205

Sequence | PBM binding z-score
TTTCAAAGTTCAAAGGTAACGTAAGTATCCACAC | 3.58
TCTAGCAGGCCAGAGGGTCGCTCAAGAGGTACGG | -0.276
TATACAGGGTCAAAAGCCAGAGTACGAATGTCGA | 3.04
CCTCGGAGGACAACAGGAGGTCAGAGCCGCCAGA | 2.8
CCGACTGGGGCAAAGGTTACCTTACTCAGTACGA | 2.12
CGAACGAGAGCATGAGTTGATAGCAAATGCCGAT | -0.724
CCAGACAGGTGAAAGATAACTCAGTCTGGTACGC | 0.125
CCTATTAGTTGACCATAAGGGCAATCGAAGCTCG | 1.47
CCTTACGGATCAAGGTTATAGCACGGGTGGTACG | 1.16
TAGCCTAGGTCATCGGCCAGTATACCACGCGAAC | 2.76
CAAACTTGGTCAAGAGGTCAAAGTCCGCTTCCCG | 3.78
CGTCAATGTTCAAGGTAACGTAACAGAAAGCAGC | 1.56
GCTAGCAGGCCATTTGGGTCAATCAATGACGGGC | 1.87
CAAACTAGGTCAAGAGGTCATAGTCCGCTTCCCG | 4.35
GGAACGAGGGCAAGGTGATAGCAGAGTTTGATGG | 1.89
CCTCGGAGTACAACAGGAGGTCAGAGCTGCCAGA | 2.16
TAGCCTAGGTCATGCGGGCCAGTAGAGTGTCGGC | 2.96
TCATATAGGTAAATGCTAGATGAAAGTCCGATCT | -0.0472
TCTTGTAGATCAATAGAGGTTAAGAACGTGCGCT | 2.33
TAGCCTAGGTCATGGGCCAGTCTACCACGCGAAC | 2.93

What follows are sequences tested on THRa homodimer (NR concentration 90 nM) in the same assay as above.
In short: as §1

Sequence | PBM binding z-score
AGAATTAGGTTATTAAGATCAGGGAATTGCGGTC | 0.502
AGAACGAGGGCAAAGAGTTGATAGCACGGGTGGC | -0.224
TTACGAAGGTGAAGGTCGTTGATCCCTCTGTAGA | 0.135
CAGCCTAGGTCACGGCCAGTATAGGAGGAACGTT | 1.98
AGTCTAAGTTCATCTAGGTAACGTAAGATATGCT | 0.767
GCTGCTAGGTCAAATGATGGTCAGCTAAAGCTCG | 0.255
CAAACTAGGTCTAGAGGTCAAAGTCCGCTTCCCG | 1.56
CCGACTGGGGCATAAGGTTAACATAAGCCAGCCC | 1.06
AGAACGTGGGCACGCTGAGTTGATAGCAGAGTAG | -0.747
CAAACTAGGTCACGAAAGGTCAAACTCGAATGAC | 2.82
GCGACTGGGGCATCCGCAGGTTACCATAACTTAA | -0.198
ATCTCTATGTAAAGTTCAGTGAAAGATCGATAGA | -0.304
TGAATGAGGTTATAAGATTAGGGAACGTTGCAAA | 0.15
GCGACTGGGGCATCAGCAGGTTACCACAACTTAA | -0.203
GCTATTAGTTGAAAGGGCAACTGAATGATTCTCG | -0.217
ATCTCTAGGTAAAGATAGTTCAGTGATTGCAAAT | 0.445
GGAAGGAGGGCATTCGAGTTGATAGCATGGCGAT | 0.445
CCTATCAGGCCAATCTGGGTCACTCAAGGCTTGA | 1.16
ACTAGCAGGCCAAGGGTCATTCAAGATTAGTCCG | 0.107
CCGAGTAGGTTATGGGGCATTCAAGCAACGGTGA | 0.0762

Sequence | PBM binding z-score
TTTCAAAGTTCAAAGGTAACGTAAGTATCCACAC | 0.252
TCTAGCAGGCCAGAGGGTCGCTCAAGAGGTACGG | -1.24
TATACAGGGTCAAAAGCCAGAGTACGAATGTCGA | 0.446
CCTCGGAGGACAACAGGAGGTCAGAGCCGCCAGA | 0.858
CCGACTGGGGCAAAGGTTACCTTACTCAGTACGA | 0.802
CGAACGAGAGCATGAGTTGATAGCAAATGCCGAT | -1.07
CCAGACAGGTGAAAGATAACTCAGTCTGGTACGC | -0.296
CCTATTAGTTGACCATAAGGGCAATCGAAGCTCG | 1.18
CCTTACGGATCAAGGTTATAGCACGGGTGGTACG | 0.694
TAGCCTAGGTCATCGGCCAGTATACCACGCGAAC | 1.11
CAAACTTGGTCAAGAGGTCAAAGTCCGCTTCCCG | 1.66
CGTCAATGTTCAAGGTAACGTAACAGAAAGCAGC | 1.19
GCTAGCAGGCCATTTGGGTCAATCAATGACGGGC | 0.12
CAAACTAGGTCAAGAGGTCATAGTCCGCTTCCCG | 2.59
GGAACGAGGGCAAGGTGATAGCAGAGTTTGATGG | 0.882
CCTCGGAGTACAACAGGAGGTCAGAGCTGCCAGA | 0.436
TAGCCTAGGTCATGCGGGCCAGTAGAGTGTCGGC | 0.801
TCATATAGGTAAATGCTAGATGAAAGTCCGATCT | -0.457
TCTTGTAGATCAATAGAGGTTAAGAACGTGCGCT | -0.182
TAGCCTAGGTCATGGGCCAGTCTACCACGCGAAC | 1.09
